PubChem BioAssay AID371 (SRMLSC, 2006)
Screen size: about 3,300 compounds; about 280 (8.5%) were called active. The sample holds actives, similar compounds and a random draw of the others, so the mix is not that of the screen.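 How the source made its calls: active means mean growth inhibition over the two runs of 50% or more; inactive means mean growth inhibition under 50%.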

assay: A549 NSCLC cell proliferation inhibitors – ATP luminescence, human non-small cell lung line, primary screen (AID 371); settings: at 10 µM, hits give high values;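 further: compound exposure lasted 72 h before the ATP read; 0% = untreated cell signal and 100% = no luminescence left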

Growth inhibition, active:
COc1ccc2[nH]c3c(N4CCN(Cc5ccc6c(c5)OCO6)CC4)ncnc3c2c1 76.3%
Cc1oc2cc(O)cc(C)c2c(=O)c1-c1cnn(-c2ccccc2)c1 59%
CCSc1nnc(NC(=O)C(C)(C(F)(F)F)C(F)(F)F)s1 61.8%
O=c1c(-c2ccc3c(c2)OCCO3)c(C(F)(F)F)oc2cc(O)cc(O)c12 71.1%
Oc1c(Cl)cc(Cl)cc1Sc1cc(Cl)cc(Cl)c1O 82.9%
N#CC1=C(SCC(=O)c2ccc(Br)cc2)NC2=C(C(=O)CCC2)C1c1ccco1 (stereo not drawn) 77.8%
N#CC1=C(N)NC(SCc2ccc(Cl)cc2)=C(C#N)C12CCCCC2 91%
CC[C@H](C)C(=O)O[C@H]1C[C@@H](C)C=C2C=C[C@H](C)[C@H](CC[C@@H]3C[C@@H](O)CC(=O)O3)[C@H]21 64.9%
COc1ccccc1-c1nnc2n1N=C(c1ccc(O)c(O)c1)CS2 74.4%
Cn1c(=O)c2c3c(sc2n2c(SCC(N)=O)nnc12)CC(C(C)(C)C)CC3 (stereo not drawn) 69.8%
CC(C)N=c1cc2n(-c3ccc(Cl)cc3)c3ccccc3nc-2cc1Nc1ccc(Cl)cc1 92.5%
COc1cccc(N2CCN(c3ncnc4c3[nH]c3ccccc34)CC2C)c1 (stereo not drawn) 91.9%
Oc1c(I)cc(Cl)c2cccnc12 68.5%
Cn1c(NCC(O)c2ccccc2)nc2c1c(=O)n(Cc1ccc(Cl)c(Cl)c1)c(=O)n2C (stereo not drawn) 88%
C=CCOC(=O)C1=C(C)NC(SCC(=O)Nc2ccc(C)c(Cl)c2)=C(C#N)C1c1ccco1 (stereo not drawn) 84.2%
CO[C@H]1C[C@@H]2CC[C@@H](C)[C@@](O)(O2)C(=O)C(=O)N2CCCC[C@H]2C(=O)O[C@H]([C@H](C)C[C@@H]2CC[C@@H](O)[C@H](OC)C2)CC(=O)[C@H](C)C=C(C)[C@@H](O)[C@@H](OC)C(=O)[C@H](C)C[C@H](C)C=CC=CC=C1C 65.2%
CCC(C)Nc1nc(-c2cccc(OC)c2O)nc2ccccc12 (stereo not drawn) 71.5%
COc1ccc(CC(=O)Nc2cccc(-c3nnc(-c4ccco4)o3)c2)cc1 64%

Growth inhibition, inactive:
O=C(c1ccc(F)cc1)C1CCN(CCn2c(=O)[nH]c3ccccc3c2=O)CC1 8.97%
CC(C)c1nc2n[nH]c(N)c2c2c1CCC2 -2.18%
COCCc1ccc(OCC(O)CNC(C)C)cc1 (stereo not drawn) 1.47%
COc1cccc(OC)c1OCCN1CCN(C(=O)c2ccco2)CC1 2.2%
CN(C)c1nc(OCCOC(=O)Nc2ccc(Cl)cc2Cl)nc(N(C)C)n1 25.3%
OCCOCCN1CCN(C(c2ccccc2)c2ccc(Cl)cc2)CC1 (stereo not drawn) 1.66%
CCCCOC(=O)C(C)c1c(C)[nH]c(=S)[nH]c1=O (stereo not drawn) 5.11%
COc1cccc(/C(O)=C2/C(=O)C(=O)N(CCCN(C)C)C2c2cccc(Cl)c2)c1 (stereo not drawn) -2.1%
CCOC(=O)c1c(NC(=O)CCN2CCOCC2)sc2c1CC(C)(C)OC2 5.84%
COc1ccc(C2=CC(c3cccc(OC)c3)n3nnnc3N2)cc1 (stereo not drawn) 27.1%
O=C1C(=O)N(Cc2cccnc2)C(c2ccccn2)/C1=C(/O)c1ccc(F)cc1 (stereo not drawn) 1.96%
COC(=O)CC1=C(C(=O)OC)C(c2ccncc2)C(C#N)=C(N)O1 (stereo not drawn) 3.31%
Cn1c(=O)c2c(nc(NCc3ccc4c(c3)OCO4)n2Cc2ccccc2F)n(C)c1=O 43.4%
Clc1ccc2c(c1)C(N1CCNCC1)=Nc1ccccc1O2 31.9%
COc1ccc(Cn2c(=O)c3c(nc(NCCO)n3C)n(C)c2=O)cc1 3.12%
CCCCCn1c2nc3ccccc3nc2c2c(=O)n(CC(C)C)cnc21 -1.51%
O=c1[nH]nc2n1CCCCC2 2.49%
Cc1ccc(C2CC(c3cccs3)n3nc(N)nc3N2)cc1 (stereo not drawn) 17.9%
Nc1c(C(=O)NCC2CCCO2)c2nc3ccccc3nc2n1/N=C/c1ccncc1 (stereo not drawn) 2.51%
CCSc1nc(N)c2c3c(sc2n1)CCC3 6.53%
CN(C)C(CN1C(=O)C2CC=CCC2C1=O)c1cn(C)c2ccccc12 (stereo not drawn) -4.21%
O=C(c1ccc(F)cc1)N1CCC(N2CCCCCC2)CC1 0.08%
CCOC(=O)c1n[nH]c2ccccc12 -3.73%
CC(C)(C)C1=Nn2c(nnc2-c2ccco2)SC1 2.63%
O=C(Nc1ccccn1)NC(C(F)(F)F)C(F)(F)F 0.87%
CCc1nc(N2CCN(C(=O)c3ccccc3)CC2)c(C#N)c2c1COC(C)(C)C2 36.6%
COC(=O)CSC1=C(C#N)C(=O)NC2(CCCCC2)S1 7.6%
Cc1nnc2n(-c3ccccc3)c(=O)c3c4c(sc3n12)CC(C)CC4 (stereo not drawn) 12.7%
CC1CCc2cc(F)cc3c(O)c(C(=O)NCc4ccco4)c(=O)n1c23 (stereo not drawn) 46.7%
CC1(C)NC(=O)N(CC(O)Cn2nnc3ccccc32)C1=O (stereo not drawn) 8.44%
COn1c(=S)[nH]c2ccccc2c1=O 3.49%
N#Cc1c(N)n(CCOC(=O)c2cccc(Br)c2)c2nc3ccccc3nc12 3.2%
CC(=O)NCC(=O)OCN1C(=O)c2ccccc2C1=O -2.75%
Cn1ncc2c(Nc3ccccc3Br)ncnc21 4.98%
O=c1cc(-c2ccco2)nc(-c2cccs2)o1 15%
COc1cccc(NC(=O)CC2SC(=Nc3ccccc3)NC2=O)c1 (stereo not drawn) 19.4%
COc1cc(C2NC(=O)NC(C)=C2C(=O)Nc2cccc(C)c2C)cc(OC)c1OC (stereo not drawn) 0.87%
CNS(=O)(=O)c1cccc2nsnc12 -11.4%
CN(C)[C@@H]1C(=O)C(C(N)=O)=C(O)[C@@]2(O)C(=O)C3=C(O)c4c(O)ccc(Cl)c4[C@@H](O)[C@H]3C[C@@H]12 45.2%
CSc1nc(N)nc(SCC(=O)OC(C)C)c1C#N 17%
COc1cc(-c2nn3c(-c4ccco4)nnc3s2)cc(OC)c1OC 0.05%
Cc1cc(NCCNC2=CC(=O)CCC2)nc2ccccc12 3.87%
CCN(CC)C(=O)COn1c(SCC(=O)N(CC)CC)nc2ccccc2c1=O -4.27%
CCc1nc2n[nH]c(N)c2c2c1CSC(C)(C)C2 12.5%
OCCN=C(c1ccccc1)C12CN3CN(CN(C3)C1)C2 -0.01%
CCOC(=O)C(C(=O)OCC)N(C#N)c1nc(SC)nc(N(C)C)n1 -4.38%
CC(=O)c1cc2c(=O)c3ccccc3oc2nc1C -5.08%
O=C(NC1(C(F)(F)F)C(=O)Nc2c1c(=O)[nH]c(=O)n2-c1ccccc1)c1cccnc1 (stereo not drawn) 1.94%
CCN1CCc2c(C#N)c(N3CCOCC3)nc(NCCO)c2C1 6.84%
C/C(=N\O)C1(C)N(O)C(C)(C)C(c2ccco2)=[N+]1[O-] (stereo not drawn) 2.56%
O=C(Cc1ccc(Cl)cc1)Nc1cccc(-c2nnc(-c3ccco3)o2)c1 20.9%
COc1ccc(OC)c(C2=Nn3c(nnc3-c3ccco3)SC2)c1 23.2%
CCCCNC(=O)N1CCOCCOCCN(C(=O)NCCCC)CCOCCOCC1 2.12%
CCCCC(=O)O[C@]1(C(=O)CO)CC[C@H]2[C@@H]3CCC4=CC(=O)CC[C@]4(C)[C@H]3[C@@H](O)C[C@@]21C 21.6%
CCCCCCCC(=O)OCC(=O)[C@@]1(O)CC[C@H]2[C@@H]3CCC4=CC(=O)CC[C@]4(C)[C@H]3[C@@H](O)C[C@@]21C 26.8%
CC(=O)O[C@]1(C(C)=O)CC[C@H]2[C@@H]3C[C@H](C)C4=CC(=O)CC[C@]4(C)[C@H]3CC[C@@]21C 50%
N#CCCn1cnc2c(=S)nc[nH]c21 5.6%
Cc1cccc(-n2ncc3c(NCCN4CCOCC4)ncnc32)c1 4.3%
CN(C)/C=C1\N=C(c2ccc(Cl)cc2Cl)OC1=O 19.7%
O=C(N(c1ccccc1)c1ccccc1)n1ccnc1 7.93%
Cc1nc2oc(C(=O)c3ccc(Br)cc3)c(N)c2c2c1COC(C)(C)C2 24.5%
COC(=O)c1ccc(Cn2nnc3c(sc4nc(N5CCOCC5)c5c(c43)CCCC5)c2=O)o1 3.34%
Cc1cc(C)n(CC2CC(=O)N(c3ccc(Cl)c(Cl)c3)C2=O)n1 (stereo not drawn) 0.6%
Cc1ccc(C(=O)NCC(C)(C)O)cc1 4.92%
CCOC(=O)c1cc2c(=O)n3cccc(C)c3nc2n(C)c1=N 27.1%
